Out of some 360,000 compounds screened, about 16,000 (4.4%) were called active. Not shown: some 9% with an inconclusive outcome. The list comes from a sample in which actives are over-represented; it also holds similar structures and randomly drawn compounds. Values without a mark were called inactive. Calls come from the whole dose curve; as a rule, active = well fitted inhibition curve with a large enough effect; inconclusive = small, poorly fitted or top-dose-only effect; inactive = no such curve, though single readings can be large or run the other way.
Target: Bromodomain adjacent to zinc finger domain protein 2B (Homo sapiens) (UniProt Q9UIF8)
Sequence (Q9UIF8 whole entry, looked up, the tested form may be a part): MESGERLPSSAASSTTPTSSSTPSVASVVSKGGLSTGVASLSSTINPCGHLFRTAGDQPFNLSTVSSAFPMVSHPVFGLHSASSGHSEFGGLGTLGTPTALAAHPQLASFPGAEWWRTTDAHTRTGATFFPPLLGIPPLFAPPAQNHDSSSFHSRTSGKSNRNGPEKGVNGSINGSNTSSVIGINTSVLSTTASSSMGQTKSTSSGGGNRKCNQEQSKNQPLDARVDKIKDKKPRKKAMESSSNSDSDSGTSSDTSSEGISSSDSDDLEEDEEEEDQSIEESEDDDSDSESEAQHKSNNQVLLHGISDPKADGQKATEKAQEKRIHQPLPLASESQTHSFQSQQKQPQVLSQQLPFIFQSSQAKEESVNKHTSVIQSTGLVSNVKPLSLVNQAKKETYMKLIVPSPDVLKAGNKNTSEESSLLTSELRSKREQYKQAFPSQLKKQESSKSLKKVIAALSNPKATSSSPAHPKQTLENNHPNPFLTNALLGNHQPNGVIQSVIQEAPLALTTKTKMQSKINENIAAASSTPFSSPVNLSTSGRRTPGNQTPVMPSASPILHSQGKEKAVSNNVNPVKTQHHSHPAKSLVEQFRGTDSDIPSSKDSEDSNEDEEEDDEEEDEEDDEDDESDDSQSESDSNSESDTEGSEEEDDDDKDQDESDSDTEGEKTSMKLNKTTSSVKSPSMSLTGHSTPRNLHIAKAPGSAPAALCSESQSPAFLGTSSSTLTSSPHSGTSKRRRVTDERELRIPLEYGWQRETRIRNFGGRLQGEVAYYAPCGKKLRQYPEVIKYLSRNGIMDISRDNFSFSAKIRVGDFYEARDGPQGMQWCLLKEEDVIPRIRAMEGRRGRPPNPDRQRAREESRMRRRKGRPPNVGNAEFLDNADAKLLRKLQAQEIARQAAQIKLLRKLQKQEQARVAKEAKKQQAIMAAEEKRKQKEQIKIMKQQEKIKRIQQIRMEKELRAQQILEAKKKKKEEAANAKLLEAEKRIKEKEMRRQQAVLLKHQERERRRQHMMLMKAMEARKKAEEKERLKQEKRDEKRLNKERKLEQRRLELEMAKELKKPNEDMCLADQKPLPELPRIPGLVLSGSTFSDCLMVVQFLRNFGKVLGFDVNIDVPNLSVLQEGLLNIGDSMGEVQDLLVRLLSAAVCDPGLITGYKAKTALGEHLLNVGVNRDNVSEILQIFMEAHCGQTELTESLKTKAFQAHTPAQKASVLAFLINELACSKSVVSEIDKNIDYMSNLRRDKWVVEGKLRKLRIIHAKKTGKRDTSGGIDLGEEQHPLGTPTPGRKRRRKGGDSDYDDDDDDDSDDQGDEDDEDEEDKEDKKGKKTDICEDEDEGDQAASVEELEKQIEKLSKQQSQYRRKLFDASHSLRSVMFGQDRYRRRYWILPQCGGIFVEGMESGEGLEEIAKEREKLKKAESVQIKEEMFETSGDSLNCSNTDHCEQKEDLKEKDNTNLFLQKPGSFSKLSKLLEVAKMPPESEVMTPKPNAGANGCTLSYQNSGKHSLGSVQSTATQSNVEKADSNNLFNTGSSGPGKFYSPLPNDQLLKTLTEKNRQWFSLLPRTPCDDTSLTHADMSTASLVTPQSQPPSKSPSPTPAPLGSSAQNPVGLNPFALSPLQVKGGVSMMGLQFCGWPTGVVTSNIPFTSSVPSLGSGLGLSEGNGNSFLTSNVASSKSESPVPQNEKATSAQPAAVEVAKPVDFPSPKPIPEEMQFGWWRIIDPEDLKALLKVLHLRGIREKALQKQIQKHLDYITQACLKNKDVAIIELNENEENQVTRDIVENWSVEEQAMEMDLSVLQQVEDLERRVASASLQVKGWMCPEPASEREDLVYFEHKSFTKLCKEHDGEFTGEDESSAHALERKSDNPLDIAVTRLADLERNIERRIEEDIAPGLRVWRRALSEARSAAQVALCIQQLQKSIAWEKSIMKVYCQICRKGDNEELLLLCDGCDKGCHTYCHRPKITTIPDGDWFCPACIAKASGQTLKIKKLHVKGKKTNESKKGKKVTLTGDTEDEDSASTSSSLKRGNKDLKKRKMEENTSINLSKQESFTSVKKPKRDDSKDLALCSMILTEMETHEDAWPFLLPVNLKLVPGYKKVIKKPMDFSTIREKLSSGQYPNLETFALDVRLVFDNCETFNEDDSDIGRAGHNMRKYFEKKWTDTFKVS
Assay: qHTS Assay for Inhibitors of BAZ2B; note: nearly all actives have a fitted effect of over 60% in size
Details: AlphaScreen BAZ2B-H3K14Ac peptide displacement; series mostly up to 114 µM; activity change, negative = inhibition: at the top concentration
In short: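 AlphaScreen displacement: compounds (up to 110uM) incubated 30 min at room temperature with a preformed 50 nM BAZ2B/50 nM biotinylated H3K14Ac peptide complex in PBS pH 7.4 with Tween-20. Donor and acceptor beads at 10 ug/mL final added, 20 min light-protected before reading.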
% is set by controls: 0 for no effect and ±100 for the full control effect; potency is the fitted concentration of half-maximal effect.

Row | Structure (SMILES) | activity change, negative = inhibition | Potency
1 | CC1CCC2CCCCC2N1C(=O)c1cc([N+](=O)[O-])cc([N+](=O)[O-])c1 (centres undefined) |  | 50.1 µM (active)
2 | Cc1ccc(C(=O)COC(=O)C(Cc2c[nH]c3ccccc23)NC(=O)c2ccc(Br)cc2)cc1 (centres undefined) | -3.33% | 
3 | CCN(CC)CCC(c1ccc2c(c1)OCO2)c1c(OC)cc(OC)c2c(-c3ccccc3)cc(=O)oc12 (centres undefined) | -33.9% | 
4 | Cc1ccccc1C(=O)N1CCN(c2ccc(NC(=O)c3cccs3)cc2)CC1 | -32.9% | 
5 | CCOc1ccccc1N(CC)C(=O)Nc1cn(C)c(=O)c2ccccc12 | 6.05% | 
6 | COC(=O)CCNc1ccc2c(c1)OCCO2 | 6.99% | 
7 | Cc1nc2nc(SCC(=O)NC3CCC(C)CC3)nn2c(C)c1Cc1ccccc1Cl (centres undefined) | -13.3% | 
8 | Nc1ccc(Nc2ccccc2)cc1 |  | 35.5 µM (active)
9 | COc1ccccc1Cn1c(CO)nc2ccccc21 | -9% | 
10 | CCCC(=O)Nc1ccc2oc(-c3ccc(O)c(Br)c3)nc2c1 | 2.4% | 
11 | O=C1c2ccccc2C2=Nc3ccccc3SC(c3ccccc3F)C12 (centres undefined) |  | 8.91 µM (active)
12 | COc1ccccc1-c1noc(-c2ccc(NCc3ccccc3)c([N+](=O)[O-])c2)n1 | -4.93% | 
13 | COc1ccc(OC)c(NC(=O)CN2CCCN(Cc3cc(C)ccc3C)S2(=O)=O)c1 | -18.8% | 
14 | Cc1cccc(Cn2c(SCc3ccc(C(=O)N4CCC(C)CC4)cc3)nc3ccncc32)c1 | -16.1% | 
15 | COc1ccc(Cn2c(C(=O)O)c(CNCCc3cccs3)c3ccc(OC)cc32)cc1 | -35.3% | 
16 | N#Cc1c(-c2ccc(Cl)cc2)c2c([nH]c1=S)CCCC2 | -11.4% | 
17 | Cc1ccc(C2CCN(C(=O)c3cnn(-c4ccccc4Cl)c3C3CCN(C(=O)OC(C)(C)C)CC3)C2)cc1 (centres undefined) | -17.9% [at 57.1 µM] | 
18 | CCCN(CCC)c1ccc(C(O)c2nnc(-c3ccccc3)o2)cc1 (centres undefined) |  | 31.6 µM (active)
19 | Cc1nn(-c2ccccc2)c(-n2cccc2)c1C(=O)O | 3.55% | 
20 | COc1ccc(NS(=O)(=O)c2cc(NC(=O)/C=C/c3cc(OC)c(OC)c(OC)c3)ccc2N2CCCCC2)cc1 | -4.66% | 
21 | Cc1cccc(C(=O)Nc2ccc(-c3nc4ccccc4s3)c(C)c2)c1 | 0.838% | 
22 | Cc1ccc(NC(=O)c2cccnc2C(=O)Nc2ccc(C)cc2)cc1 | -9.55% | 
23 | CCOc1ccc(Nc2c(S(=O)(=O)c3ccccc3)cnc3ccccc23)cc1 | -29.1% | 
24 | CC1CN(C(=O)N2CCC(C(=O)NCc3cccs3)CC2)c2ccccc2O1 (centres undefined) | -1.78% | 
25 | O=S(=O)(c1ccccc1)c1nc(-c2ccccc2)oc1NCCCN1CCOCC1 | 1.55% | 

Row | Structure (SMILES) | activity change, negative = inhibition | Potency
26 | COc1ccc(C(=O)C2CCCN(Cc3ccc4nonc4c3)C2)c(C)c1 (centres undefined) | 4.01% | 
27 | CSc1nnc(SCc2nc3sc(C(=O)O)c(C)c3c(=O)[nH]2)s1 |  | 50.1 µM (active)
28 | O=C(Nc1ccccc1)O/N=C1\CCCCC1c1ccc([N+](=O)[O-])cc1[N+](=O)[O-] (centres undefined) | -10.1% | 
29 | Cc1ccc(Nc2ccccc2N)cc1 |  | 44.7 µM (active)
30 | Cc1cc(C=O)c(C)n1-c1ccc(NC2CCCCC2)c([N+](=O)[O-])c1 |  | 10 µM (active)
31 | O=C(O)c1c(CNCc2cccc(F)c2)c2ccccc2n1Cc1ccccc1 | -0.857% | 
32 | COc1ccccc1CCNC(=O)c1cccn1-c1nnc(N2CCCCC2)s1 | -16.4% | 
33 | COc1ccc(OC)c(NC(=O)CSC2=Nc3ccccc3C3=NC(CC(=O)NCc4ccc(F)cc4)C(=O)N23)c1 (centres undefined) | -32.1% | 
34 | COc1ccnc(Oc2ccccc2)c1-c1ncn[nH]1 | 1.04% | 
35 | CC(C)(C)c1ccc(Oc2ccc(N)cc2)cc1 |  | 39.8 µM (active)
36 | CCN(CC)S(=O)(=O)c1cc(C(=O)Nc2ccccn2)ccc1C | -5.55% | 
37 | COc1ccccc1Cc1nc2ccccc2nc1SCC(=O)N1CCCc2ccccc21 | -3.57% | 
38 | COc1ccc(Cn2ccn(Cc3cccc(OC)c3)c(=O)c2=O)cc1 | -26.1% | 
39 | Cc1ccccc1CSc1nnc(Cn2c(=O)sc3ccccc32)n1C | -2.9% | 
40 | Cc1cccc(N2CCN(Cc3c(C)n(C)n(-c4ccccc4)c3=O)CC2)c1C | 5.93% | 
41 | COC(=O)Cc1ccc(NC(=S)NCc2ccccc2)cc1 | -2.73% | 
42 | CN1CCN(c2oc(-c3ccc(COc4ccc(Cl)cc4)o3)nc2C#N)CC1 |  | 25.1 µM (active)
43 | COc1cccc(-c2cc(C(=O)Nc3ccc(C)cc3)[nH]n2)c1 | -10.2% | 
44 | CCn1c2ccccc2c2cc(NC(=O)COc3ccc(C)cc3C)ccc21 | 2.19% | 
45 | COc1ccc(NC(=S)NCC2CCN(c3ccc(OC)cc3)C2)cc1 (centres undefined) |  | 31.6 µM (active)
46 | COc1cccc(C(=O)Nc2ccc3oc(-c4ccc5ccccc5c4)nc3c2)c1 | -8.57% | 
47 | CCOc1cc(/C=N/NC(=O)c2cc(-c3ccccc3)nc3ccccc23)ccc1O | -0.596% | 
48 | CC1CCCN(C(=O)c2cc(-c3ccco3)nc3ccccc23)C1 (centres undefined) | 2.27% | 
49 | c1ccc2c(C[n+]3csc4ccccc43)cccc2c1 |  | 56.2 µM (active)
